# Reference: PubChem BioAssay (Tox21)
# “And” between values parts separate entries of the source, which are not always exact repeats. Equal values may be shown once. Records with an inconclusive call do not appear. A call without a number means that no potency is given here. The source made the active and inactive calls. Unless noted, calls follow the shape of the dose curve; as a rule, active = well fitted curve in the direction sought with a large enough effect in the repeat runs; inconclusive = weak or mixed curves; inactive = no such curve, though single readings can be large; an effect the other way counts as inactive or inconclusive.
# What was measured:
# [1] = molecular target: Acetylcholinesterase (Homo sapiens) (UniProt P22303); experiment: Acetylcholinesterase (AChE) small molecule antagonists: enzyme-based qHTS assay with human liver microsomes (AID 1347399; calls by dose curve; also: nearly all actives have a fitted effect of over 60% in size); conditions: Potency: qHTS inhibition
# How it was run: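 Recombinant human AChE (50 mU/mL in the enzyme mix) and human liver microsomes (0.25 mg/mL final) were preincubated with compound and NADPH (0.25 mg/mL final) for 30 min at 37 C. Acetylthiocholine/DTNB was then added; thiocholine was read colorimetrically after 10 min at room temperature.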
# [2] = molecular target: Cytochrome P450 2D6 (Homo sapiens) (UniProt P10635); experiment: Cytochrome P450 Family 2 Subfamily D Member 6 (CYP2D6) small molecule antagonists: luciferase reporter qHTS assay (AID 1671196); also: nearly all actives have a fitted effect of over 50% in size
# How it was run: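 CYP2D6 enzyme–substrate mix was held with compound for 10 min at room temperature, then NADPH regeneration solution was added and the reaction ran 1 h at room temperature. Luciferin product was detected by luminescence after 20 min with detection reagent.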
# [3] = molecular target: Cytochrome P450 2C19 (Homo sapiens) (UniProt P33261); experiment: Cytochrome P450 Family 2 Subfamily C Member 19 (CYP2C19) small molecule antagonists: luciferase reporter qHTS assay (AID 1671197); also: nearly all actives have a fitted effect of over 65% in size
# How it was run: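 First, compounds are pinned into enzyme-substrate mix and held 10 min at room temperature. Second, NADPH regeneration solution is added and plates incubate 1 h at 37C. Third, detection reagent is added and luminescence read after 20 min.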
# [4] = molecular target: Cytochrome P450 2C9 (Homo sapiens) (UniProt P11712); experiment: Cytochrome P450 Family 2 Subfamily C Member 9 (CYP2C9) small molecule antagonists: luciferase reporter qHTS assay (AID 1671198); also: nearly all actives have a fitted effect of over 50% in size
# How it was run: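 P450-Glo proluciferin substrate with CYP2C9 enzyme; 10 min RT preincubation, then NADPH regeneration 1 h at 37C; luciferin detection reagent 20 min RT, luminescence in relative luminescence units.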
# [5] = molecular target: Cytochrome P450 1A2 (Homo sapiens) (UniProt P05177); experiment: Cytochrome P450 Family 1 Subfamily A Member 2 (CYP1A2) small molecule antagonists: luciferase reporter qHTS assay (AID 1671199); also: nearly all actives have a fitted effect of over 50% in size
# How it was run: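 Human CYP1A2 activity measured with a P450-Glo proluciferin substrate; compounds in DMSO preincubated 10 min at room temperature with enzyme-substrate mix, then NADPH regeneration system added for 1 h. Luciferin detection reagent, 20 min, luminescence read.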
# [6] = molecular target: Voltage-gated inwardly rectifying potassium channel KCNH2 (Homo sapiens) (UniProt Q12809); experiment: Human Ether-a-go-go-Related Gene (hERG) channel small molecule antagonists: fluorescence cell-based qHTS assay (AID 1671200); also: nearly all actives have a fitted effect of over 50% in size
# How it was run: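 hERG-U2OS cells plated overnight at 37 C, loaded with FluxOR II dye 1 h at RT in dark; after 10 min, thallium stimulus added. Fluorescence (480/540 nm) read kinetically for 2 min at 1 s intervals.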
# [7] = molecular target: Cytochrome P450 3A4 (Homo sapiens) (UniProt P08684); experiment: Cytochrome P450 Family 3 Subfamily A Member 4 (CYP3A4) small molecule antagonists: luciferase reporter qHTS assay (AID 1671201); also: nearly all actives have a fitted effect of over 50% in size
# How it was run: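 P450-Glo CYP3A4 luminescent assay: compounds preincubated 10 min at room temperature with enzyme and proluciferin substrate, NADPH regeneration added, 1 h room-temperature reaction, stopped with luciferin detection reagent; luminescence read after 20 min. Ketoconazole positive control.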
# Potency is read from the fitted curve at half-maximal effect.
# Sequence of Cytochrome P450 2C9 (Homo sapiens) (P11712 whole entry, looked up): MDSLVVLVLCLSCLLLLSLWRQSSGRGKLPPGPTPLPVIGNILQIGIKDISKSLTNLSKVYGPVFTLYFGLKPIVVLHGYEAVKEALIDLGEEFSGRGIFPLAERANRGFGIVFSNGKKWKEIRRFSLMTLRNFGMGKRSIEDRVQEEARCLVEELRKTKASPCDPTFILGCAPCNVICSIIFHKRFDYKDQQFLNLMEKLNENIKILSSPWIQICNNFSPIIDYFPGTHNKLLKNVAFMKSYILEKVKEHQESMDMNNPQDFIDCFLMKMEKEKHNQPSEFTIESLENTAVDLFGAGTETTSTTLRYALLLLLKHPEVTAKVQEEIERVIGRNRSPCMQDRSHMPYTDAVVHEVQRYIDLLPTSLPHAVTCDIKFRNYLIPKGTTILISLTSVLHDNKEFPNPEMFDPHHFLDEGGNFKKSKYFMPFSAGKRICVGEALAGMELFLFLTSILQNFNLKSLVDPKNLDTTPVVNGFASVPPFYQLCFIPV
# Sequence of Cytochrome P450 2D6 (Homo sapiens) (P10635 whole entry, looked up): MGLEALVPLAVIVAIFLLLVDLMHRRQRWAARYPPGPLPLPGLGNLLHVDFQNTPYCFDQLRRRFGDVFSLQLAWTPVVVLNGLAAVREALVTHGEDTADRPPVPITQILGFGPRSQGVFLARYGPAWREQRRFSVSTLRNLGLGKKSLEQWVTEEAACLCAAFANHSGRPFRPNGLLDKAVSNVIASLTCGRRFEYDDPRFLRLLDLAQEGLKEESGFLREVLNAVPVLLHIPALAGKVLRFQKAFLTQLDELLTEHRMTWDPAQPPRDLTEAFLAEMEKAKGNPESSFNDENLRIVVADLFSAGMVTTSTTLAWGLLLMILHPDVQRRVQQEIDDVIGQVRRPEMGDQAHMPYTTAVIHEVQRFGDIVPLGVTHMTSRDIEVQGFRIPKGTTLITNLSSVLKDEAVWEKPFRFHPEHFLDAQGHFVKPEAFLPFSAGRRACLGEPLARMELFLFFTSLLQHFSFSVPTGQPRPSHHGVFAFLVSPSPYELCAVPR
# Sequence of Cytochrome P450 1A2 (Homo sapiens) (P05177 whole entry, looked up): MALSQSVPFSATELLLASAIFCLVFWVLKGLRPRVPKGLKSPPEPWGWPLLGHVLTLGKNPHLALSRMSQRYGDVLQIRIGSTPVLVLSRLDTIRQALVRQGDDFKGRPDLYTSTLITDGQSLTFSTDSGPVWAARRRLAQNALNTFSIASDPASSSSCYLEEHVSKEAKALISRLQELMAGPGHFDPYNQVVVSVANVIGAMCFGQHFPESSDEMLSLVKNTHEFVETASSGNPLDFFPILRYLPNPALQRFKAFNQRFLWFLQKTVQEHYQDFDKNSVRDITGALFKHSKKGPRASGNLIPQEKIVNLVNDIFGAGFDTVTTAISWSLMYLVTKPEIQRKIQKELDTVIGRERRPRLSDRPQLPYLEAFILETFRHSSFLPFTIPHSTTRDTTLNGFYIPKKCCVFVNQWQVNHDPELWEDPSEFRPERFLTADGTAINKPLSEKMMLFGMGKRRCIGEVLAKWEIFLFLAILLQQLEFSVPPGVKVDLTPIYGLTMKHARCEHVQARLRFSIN
# Sequence of Cytochrome P450 3A4 (Homo sapiens) (P08684 whole entry, looked up): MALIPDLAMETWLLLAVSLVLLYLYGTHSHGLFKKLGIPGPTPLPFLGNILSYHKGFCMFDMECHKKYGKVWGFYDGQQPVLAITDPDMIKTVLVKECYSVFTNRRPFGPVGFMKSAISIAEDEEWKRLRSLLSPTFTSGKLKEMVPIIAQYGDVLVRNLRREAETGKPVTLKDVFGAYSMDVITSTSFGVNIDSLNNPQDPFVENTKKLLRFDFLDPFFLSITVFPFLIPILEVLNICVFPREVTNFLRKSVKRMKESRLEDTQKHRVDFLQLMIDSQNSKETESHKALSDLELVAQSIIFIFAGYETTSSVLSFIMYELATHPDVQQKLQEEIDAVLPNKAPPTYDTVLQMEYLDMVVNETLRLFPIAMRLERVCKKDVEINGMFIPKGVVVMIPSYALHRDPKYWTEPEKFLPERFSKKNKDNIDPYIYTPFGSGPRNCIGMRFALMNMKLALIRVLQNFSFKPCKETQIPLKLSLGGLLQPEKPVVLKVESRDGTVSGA
# Sequence of Acetylcholinesterase (Homo sapiens) (P22303 whole entry, looked up): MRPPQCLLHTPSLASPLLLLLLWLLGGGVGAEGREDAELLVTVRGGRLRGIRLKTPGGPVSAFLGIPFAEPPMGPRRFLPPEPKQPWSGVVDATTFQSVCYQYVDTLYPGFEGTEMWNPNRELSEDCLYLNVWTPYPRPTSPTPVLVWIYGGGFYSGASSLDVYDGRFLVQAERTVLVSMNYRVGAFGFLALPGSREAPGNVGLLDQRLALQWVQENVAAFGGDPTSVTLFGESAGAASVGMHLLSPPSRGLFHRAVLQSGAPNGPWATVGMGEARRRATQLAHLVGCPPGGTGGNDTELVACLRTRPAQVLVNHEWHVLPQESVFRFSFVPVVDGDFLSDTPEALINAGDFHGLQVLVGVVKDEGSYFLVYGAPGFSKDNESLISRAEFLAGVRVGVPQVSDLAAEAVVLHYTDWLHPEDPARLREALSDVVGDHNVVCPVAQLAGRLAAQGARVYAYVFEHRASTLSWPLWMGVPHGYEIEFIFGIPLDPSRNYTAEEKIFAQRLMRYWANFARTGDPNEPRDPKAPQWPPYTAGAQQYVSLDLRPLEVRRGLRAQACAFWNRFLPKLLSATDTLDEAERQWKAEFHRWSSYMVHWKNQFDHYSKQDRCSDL
# Sequence of Cytochrome P450 2C19 (Homo sapiens) (P33261 whole entry, looked up): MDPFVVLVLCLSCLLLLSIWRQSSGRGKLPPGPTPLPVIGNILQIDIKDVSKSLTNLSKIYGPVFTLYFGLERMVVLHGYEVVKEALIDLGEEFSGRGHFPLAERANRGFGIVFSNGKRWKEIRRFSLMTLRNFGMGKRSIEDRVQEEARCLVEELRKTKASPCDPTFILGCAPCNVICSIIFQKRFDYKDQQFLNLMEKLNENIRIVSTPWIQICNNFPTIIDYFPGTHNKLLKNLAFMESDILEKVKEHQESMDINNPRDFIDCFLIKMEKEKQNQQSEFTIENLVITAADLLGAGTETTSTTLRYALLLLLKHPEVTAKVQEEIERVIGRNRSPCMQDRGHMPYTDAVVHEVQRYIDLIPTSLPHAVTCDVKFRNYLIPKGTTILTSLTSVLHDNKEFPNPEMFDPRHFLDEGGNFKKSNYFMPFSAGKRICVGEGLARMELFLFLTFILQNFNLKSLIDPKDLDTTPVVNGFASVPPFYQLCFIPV
# Sequence of Voltage-gated inwardly rectifying potassium channel KCNH2 (Homo sapiens) (Q12809 whole entry, looked up): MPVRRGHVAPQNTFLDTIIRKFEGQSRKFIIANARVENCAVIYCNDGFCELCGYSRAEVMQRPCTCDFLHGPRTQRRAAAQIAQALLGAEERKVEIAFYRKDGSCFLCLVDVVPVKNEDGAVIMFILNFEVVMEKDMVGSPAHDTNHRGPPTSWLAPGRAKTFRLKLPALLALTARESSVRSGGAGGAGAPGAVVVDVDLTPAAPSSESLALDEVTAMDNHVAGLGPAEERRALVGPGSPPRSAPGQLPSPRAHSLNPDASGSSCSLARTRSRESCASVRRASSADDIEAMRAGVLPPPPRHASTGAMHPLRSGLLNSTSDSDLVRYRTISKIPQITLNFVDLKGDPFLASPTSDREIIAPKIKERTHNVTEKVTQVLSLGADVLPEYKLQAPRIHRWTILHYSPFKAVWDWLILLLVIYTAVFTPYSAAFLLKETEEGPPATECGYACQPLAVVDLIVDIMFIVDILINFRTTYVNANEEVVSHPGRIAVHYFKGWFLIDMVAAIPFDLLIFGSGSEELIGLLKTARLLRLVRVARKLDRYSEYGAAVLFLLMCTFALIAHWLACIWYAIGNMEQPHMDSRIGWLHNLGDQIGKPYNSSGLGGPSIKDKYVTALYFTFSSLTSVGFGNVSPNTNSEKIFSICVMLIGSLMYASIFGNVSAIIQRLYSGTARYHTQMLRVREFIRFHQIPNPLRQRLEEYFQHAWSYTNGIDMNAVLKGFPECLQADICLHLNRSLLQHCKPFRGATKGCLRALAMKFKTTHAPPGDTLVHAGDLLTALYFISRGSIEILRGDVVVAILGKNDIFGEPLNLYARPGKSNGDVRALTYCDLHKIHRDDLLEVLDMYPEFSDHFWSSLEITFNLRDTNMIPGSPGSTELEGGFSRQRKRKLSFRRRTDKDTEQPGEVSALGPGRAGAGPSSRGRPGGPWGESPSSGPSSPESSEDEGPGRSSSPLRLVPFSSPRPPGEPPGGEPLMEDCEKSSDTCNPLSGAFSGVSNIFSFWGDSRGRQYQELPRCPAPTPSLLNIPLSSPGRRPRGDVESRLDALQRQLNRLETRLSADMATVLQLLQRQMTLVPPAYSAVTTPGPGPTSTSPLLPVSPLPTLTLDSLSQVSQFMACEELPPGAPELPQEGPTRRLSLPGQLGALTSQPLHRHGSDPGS
Compound,Potency [1],Potency [2],Potency [3],Potency [4],Potency [5],Potency [6],Potency [7]
OC(c1ccc(Cl)cc1)(c1ccc(Cl)cc1)C(Cl)(Cl)Cl,inactive,31.7 µM (active),0.0564 µM (active),5.03 µM (active),14.2 µM (active),24.5 µM (active),inactive
O=c1c(C2CC(c3ccc(-c4ccc(Br)cc4)cc3)Cc3ccccc32)c(O)sc2ccccc12 (stereo unspecified),inactive,inactive,,5.49 µM (active),inactive,inactive,
Clc1ccc(COC(Cn2ccnc2)c2ccc(Cl)cc2Cl)cc1 (stereo unspecified),inactive,663 nM (active) and 224 nM (active) and 490 nM (active),166 nM (active) and 89 nM (active) and 246 nM (active),,1.87 µM (active) and 1.78 µM (active) and 911 nM (active),,
O=[N+]([O-])c1cc(C(F)(F)F)c(Cl)c([N+](=O)[O-])c1Cl,inactive,inactive,,12.6 µM (active),11.2 µM (active),27.5 µM (active),
ClC1=C(Cl)[C@]2(Cl)[C@H]3[C@H]([C@H]4C=C[C@H]3C4)[C@@]1(Cl)C2(Cl)Cl,inactive,inactive,15.9 µM (active),,inactive,,1 µM (active)
CC1(C)[C@H](C(=O)O[C@H](C#N)c2cccc(Oc3ccccc3)c2)[C@@H]1/C=C(\Cl)C(F)(F)F,inactive,inactive,5.86 µM (active) and 7.1 µM (active),8.28 µM (active) and 7.96 µM (active),,inactive,
CC(C)[C@H](C(=O)O[C@H](C#N)c1cccc(Oc2ccccc2)c1)c1ccc(Cl)cc1,inactive,inactive,7.96 µM (active),5.63 µM (active),,inactive,inactive
CCN,inactive,inactive,inactive,inactive,,inactive,inactive
c1ccc2c(c1)[nH]c1cnccc12,inactive,7.11 µM (active),31.8 µM (active),31.8 µM (active),7.98 µM (active),,31.8 µM (active)
O=C(CCl)Nc1ccccc1,inactive,39.9 µM (active),inactive,inactive,,inactive,inactive
Cc1c(Cl)c(=O)oc2cc(OP(=O)(OCCCl)OCCCl)ccc12,3.09 µM (active),3.47 µM (active),2.19 µM (active),3.89 µM (active),,,inactive
COC[C@H](C)N(C(=O)CCl)c1c(C)csc1C,inactive,inactive,,inactive,inactive,inactive,
CC(=O)OC1(c2ccccc2)CCN(CCc2ccccc2)CC1,inactive,0.727 µM (active),40.9 µM (active),,inactive,25.1 µM (active),inactive
CCCCCCCCCCCCCN1CC(C)OC(C)C1 (stereo unspecified),inactive,22.4 µM (active),inactive,,inactive,,inactive
CCCCCCCCCCCCBr,inactive,inactive,inactive,inactive,,inactive,inactive
CC(C)CCCCCOC(=O)c1ccccc1C(=O)OCCCCCC(C)C,inactive,27.9 µM (active),39.5 µM (active),12.5 µM (active),35.2 µM (active),,2.79 µM (active)
CC(C)OC(=S)S,inactive,inactive,inactive,31.7 µM (active),,inactive,inactive
C[C@@H]1O[C@@H](O[C@@H]2C=C3CC[C@@H]4[C@H](CC[C@]5(C)[C@@H](c6ccc(=O)oc6)CC[C@]45O)[C@@]3(C)CC2)[C@H](O)[C@H](O)[C@H]1O,inactive,inactive,inactive,,inactive,inactive,inactive
CCOP(=S)(OCC)OC(Cl)C(Cl)(Cl)Cl (stereo unspecified),28.3 µM (active),inactive,39.9 µM (active),3.99 µM (active),35.6 µM (active),,3.99 µM (active)
CCCCCCCCCCBr,inactive,inactive,inactive,inactive,,inactive,inactive
CC1(C)C(/C=C(\Cl)C(F)(F)F)C1C(=O)OC(C#N)c1cccc(Oc2ccccc2)c1 (stereo unspecified),inactive,inactive,8.09 µM (active),8.09 µM (active),,inactive,inactive
CN(C)CCc1c[nH]c2cccc(O)c12,inactive,7.03 µM (active),19.8 µM (active),7.89 µM (active),,inactive,
CC1(C)CN=C(NN=C(/C=C/c2ccc(C(F)(F)F)cc2)/C=C/c2ccc(C(F)(F)F)cc2)NC1,inactive,11.2 µM (active),inactive,,,0.389 µM (active),inactive
Cc1cc(N=Nc2ccccc2C)ccc1N,inactive,63.3 µM (active),5.64 µM (active) and 8.94 µM (active),5.03 µM (active) and 5.64 µM (active),1.26 µM (active) and 2 µM (active),,1.59 µM (active) and 7.1 µM (active)
ClC1=C(Cl)[C@]2(Cl)[C@@H]3[C@@H](Cl)[C@H](Cl)C[C@@H]3[C@@]1(Cl)C2(Cl)Cl,inactive,inactive,inactive,inactive,inactive,,inactive
CCCOCC(=Nc1ccc(Cl)cc1C(F)(F)F)n1ccnc1,inactive,35.6 µM (active),0.71 µM (active),5.03 µM (active),8.94 µM (active),,0.283 µM (active)
CC(C)(C)OO,inactive,inactive,inactive,inactive,,inactive,inactive
Cc1ccc(C(=O)Cl)cc1,inactive,inactive,,inactive,inactive,,
